TDP1 block = qHTS Assay for Inhibitors of Tyrosyl-DNA Phosphodiesterase (TDP1); recombinant TDP1, AlphaScreen DNA substrate cleavage; 350,000 compounds, 0.28% hits; AID 485290, 2010; Tyrosyl-DNA phosphodiesterase 1 (Homo sapiens), Q9NUW8; Potency, µM (series often up to 130 µM), inactives show top-dose activity change, negative = inhibition, actives largely listed as inhibitors; also: potency is read from the fitted curve at half-maximal effect; nearly all actives have a fitted effect of over 40% in size
Target sequence (Q9NUW8 whole entry, looked up): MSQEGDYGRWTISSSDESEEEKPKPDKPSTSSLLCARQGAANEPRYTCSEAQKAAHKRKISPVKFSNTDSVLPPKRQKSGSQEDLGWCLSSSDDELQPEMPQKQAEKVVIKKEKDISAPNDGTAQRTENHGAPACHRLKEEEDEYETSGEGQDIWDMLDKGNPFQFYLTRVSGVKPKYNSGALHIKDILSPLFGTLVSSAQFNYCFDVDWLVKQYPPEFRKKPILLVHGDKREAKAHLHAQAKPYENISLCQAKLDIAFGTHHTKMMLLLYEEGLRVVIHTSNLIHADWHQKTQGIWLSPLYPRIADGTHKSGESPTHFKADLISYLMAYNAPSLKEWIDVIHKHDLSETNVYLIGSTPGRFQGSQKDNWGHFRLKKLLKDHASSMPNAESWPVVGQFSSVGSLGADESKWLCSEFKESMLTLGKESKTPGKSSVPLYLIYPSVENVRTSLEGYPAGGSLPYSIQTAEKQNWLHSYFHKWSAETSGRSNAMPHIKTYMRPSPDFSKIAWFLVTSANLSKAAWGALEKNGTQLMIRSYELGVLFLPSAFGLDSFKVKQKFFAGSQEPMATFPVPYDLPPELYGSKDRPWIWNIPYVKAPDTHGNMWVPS
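Steps: enzyme plus compound, 15 min RT; add biotin/phosphotyrosine-FITC oligonucleotide (15 nM final), react 5 min; add donor/acceptor beads (10 ug/ml final), 10 min; read AlphaScreen. Tdp1 at 1 nM final.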
Six1-Eya2 inh = qHTS Assay for Inhibitors of the Six1/Eya2 Interaction; Homeobox protein SIX1 (Homo sapiens) + Protein phosphatase EYA2 (Homo sapiens), …; AlphaScreen GST-Six1/His-Eya2 binding, biochemical; active compounds read low; activity change, % (no concentration beside the values); 360,000 compounds, 0.56% hits; AID 651725, 2012; in the data active = activity change below about -65%; inconclusive = mostly about -30% to -63%
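Compounds are tested against tagged Six1 and Eya2 proteins bridged by glutathione donor and nickel acceptor beads; after a one-hour incubation at 37 °C without light, AlphaScreen emission is recorded.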
IL1B secr inh = qHTS for Inhibitors of Inflammasome Signaling: IL-1-beta AlphaLISA Primary Screen | THP-1 LPS/ATP IL-1B secretion, AlphaLISA, 16 h; active compounds read low | activity change, % at 57.5 µM | 360,000 compounds, 4.7% hits | AID 743279, 2014; in the data active = activity change below about -50%; inconclusive = mostly about -30% to -49%
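THP-1 cells pretreated 1 hr with compounds (up to 57.5 uM final), then stimulated with LPS (250 ng/mL final) plus ATP (1.25 mM final); secreted IL-1B measured by AlphaLISA after 16 hr, decreased signal indicating inhibition.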
DT40 TDP1 no CPT = qHTS for Inhibitors of human tyrosyl-DNA phosphodiesterase 1 (TDP1): qHTS in cells in absence of CPT; DT40 Tdp1-/- hTDP1 cells, no CPT, ATP luminescence, 48 h; Potency, µM (series often up to 46.2 µM), without a hit: top-dose activity change, negative = growth inhibition, actives largely listed as inhibitors; 420,000 compounds, 15% hits; also: potency is read from the fitted curve at half-maximal effect; nearly all actives have a fitted effect of over 55% in size
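No-CPT arm: Tdp1-/-;hTDP1 DT40 cells (400/well) plus compounds, incubated ≥48 hr at 37 °C. Readout CellTiter-Glo luminescence.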
CtBP-E1A inh = qHTS Assay for Inhibitors of the CtBP/E1A Interaction; CtBP / adenovirus E1A interaction (AlphaScreen); AlphaScreen GST-E1A/His-CtBP binding, 1536-well; active compounds read low; activity change, % (concentration not given with the values); 340,000 compounds, 0.49% hits; in the data active = activity change below about -65%; inconclusive = mostly about -30% to -63%
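Protein mix (5X: 125 nM each GST-E1A, His-CtBP) was incubated with pinned compound 2 h at 37 deg C in dark, in 50 mM Tris pH 8.0 buffer with 300 mM NaCl. Glutathione donor and nickel acceptor beads followed; AlphaScreen signal read after 1 h.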
TDP1 cell CPT = qHTS for Inhibitors of human tyrosyl-DNA phosphodiesterase 1 (TDP1): qHTS in cells in presence of CPT; chicken DT40 Tdp1-/-;hTDP1 cells + 20 nM CPT, ATP luminescence, 48 h; Potency, µM (doses to about 46.2 µM), inactives show at the highest dose activity change, negative = growth inhibition, usual class: inhibitors; 420,000 compounds, 12% hits; also: potency is read from the fitted curve at half-maximal effect; nearly all actives have a fitted effect of over 55% in size
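Chicken DT40 Tdp1-/- cells stably complemented with human TDP1 were seeded at 400 cells/well in medium containing 20 nM camptothecin, exposed to pin-transferred compounds, and grown at 37 °C for at least 48 hr. Viability was read as ATP luminescence.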
Numbers without * were called inactive; [ ] = dose if it differs, or a comment. Compounds with a hit are over-represented: about 18% of the library has one in this group of screens. Unless noted, calls follow the shape of the dose curve; as a rule, active = well fitted curve in the direction sought with a large enough effect; inconclusive = small, poorly fitted or top-dose-only effect, or another doubt; inactive = no such curve, though single readings can be large; an effect the other way counts as inactive or inconclusive. % is scaled to controls: 0 for no effect and ±100 for the full control effect.

How did Cc1c(C(=O)Nc2nc3ccccc3[nH]2)oc2c(Cl)cccc12 do in these assays?
TDP1 block: -3%; Six1-Eya2 inh: -5; IL1B secr inh: 51; DT40 TDP1 no CPT: 16µM*; CtBP-E1A inh: -20; TDP1 cell CPT: inconclusive

Results for COc1ccc(N2CCN(CCCNC(=O)c3ccc4nc(CCc5ccccc5)oc4c3)CC2)cc1 ?
TDP1 block: 10%; DT40 TDP1 no CPT: 16µM*; TDP1 cell CPT: 15µM*

Results for Cc1ccc(S(=O)(=O)c2cn(CC(=O)Nc3ccc4c(c3)OCO4)c3ccccc3c2=O)cc1 ?
TDP1 block: 4%; DT40 TDP1 no CPT: inconclusive; TDP1 cell CPT: 0%

Results for CCc1cc2c(=O)n(Cc3ccco3)c(SCC(=O)NC3CCS(=O)(=O)C3)nc2s1 (configuration not stated) ?
TDP1 block: 6%; Six1-Eya2 inh: -6; IL1B secr inh: -8; DT40 TDP1 no CPT: -27%; CtBP-E1A inh: -5; TDP1 cell CPT: inconclusive

What do the screens show for `CCOC(=O)CSCC(=O)Nc1ccc(S(=O)(=O)N2CCCCC2)cc1`?
TDP1 block: 6%; Six1-Eya2 inh: 0; IL1B secr inh: inconclusive; DT40 TDP1 no CPT: -4%; CtBP-E1A inh: -5; TDP1 cell CPT: -7%

What do the screens show for `CC1=C(C(=O)OC2CCCCCC2)C(c2cccc(Cl)c2)CC(=O)N1` (configuration not stated)?
TDP1 block: 2%; DT40 TDP1 no CPT: 18µM*; TDP1 cell CPT: 18µM*

What do the screens show for `O=C(Nc1cc(C(F)(F)F)ccc1Cl)C1CCN(c2nnc(-n3cccc3)s2)CC1`?
TDP1 block: 1%[56.1 µM]; Six1-Eya2 inh: 8; IL1B secr inh: -3; DT40 TDP1 no CPT: inconclusive; CtBP-E1A inh: 8; TDP1 cell CPT: -28%

What do the screens show for `Cn1c(N)c(C(=O)COC(=O)c2cccc(S(=O)(=O)N3CCCCC3)c2)c(=O)n(C)c1=O`?
TDP1 block: 2%; Six1-Eya2 inh: -2; IL1B secr inh: 0; DT40 TDP1 no CPT: -30%; CtBP-E1A inh: -14; TDP1 cell CPT: -3%

Results for O=C(OCC(=O)c1ccc[nH]1)c1ccc(S(=O)(=O)C(F)F)cc1 ?
Six1-Eya2 inh: -2; IL1B secr inh: 6; DT40 TDP1 no CPT: 7%; CtBP-E1A inh: 5; TDP1 cell CPT: 3%

What do the screens show for `CC1Oc2ccccc2N(CC(=O)NCCCN2CCOCC2)C1=O` (configuration not stated)?
Six1-Eya2 inh: 6; IL1B secr inh: -10; DT40 TDP1 no CPT: 2%; CtBP-E1A inh: 4; TDP1 cell CPT: 4%

What do the screens show for `CC1(C)CC(=O)C=C(c2cccc3c2sc2ccccc23)C1`?
TDP1 block: -1%; Six1-Eya2 inh: 7; IL1B secr inh: 0; DT40 TDP1 no CPT: inconclusive; CtBP-E1A inh: -9; TDP1 cell CPT: -16%

Results for CCN1CCSc2ccc(C(=O)NCc3ccccc3F)cc21 ?
Six1-Eya2 inh: -21; IL1B secr inh: -13; DT40 TDP1 no CPT: -19%; CtBP-E1A inh: -23; TDP1 cell CPT: -13%

How did CCOc1ccc(CN(C)C(=O)c2cccc(S(=O)(=O)Nc3ccccc3OC)c2)cc1OC do in these assays?
Six1-Eya2 inh: -1; IL1B secr inh: -28; DT40 TDP1 no CPT: 15µM*; CtBP-E1A inh: 0; TDP1 cell CPT: inconclusive

How did COc1ccc(NC(=O)CC2SC(=O)NC2=O)cc1 (configuration not stated) do in these assays?
TDP1 block: 3%; Six1-Eya2 inh: -2; IL1B secr inh: -5; DT40 TDP1 no CPT: 5.8µM*; CtBP-E1A inh: 3; TDP1 cell CPT: 2.3µM*

How did Clc1ccc(Nc2nc(-c3cccnc3)cs2)cc1 do in these assays?
TDP1 block: 6%; Six1-Eya2 inh: 9; IL1B secr inh: 5; DT40 TDP1 no CPT: inconclusive; CtBP-E1A inh: -5; TDP1 cell CPT: -14%

Results for CCc1ccc(CNC(=O)c2ccc(-c3nc(CSc4ccc(C)cc4)c(C)o3)cc2)cc1 ?
TDP1 block: 6%; DT40 TDP1 no CPT: 1%; TDP1 cell CPT: 9%

Results for CSCCC(C(=O)NC(C)(C)C)n1c(-c2ccc3c(c2)OCO3)nc2ccccc21 (configuration not stated) ?
Six1-Eya2 inh: -9; IL1B secr inh: 11; DT40 TDP1 no CPT: 21µM*; CtBP-E1A inh: -1; TDP1 cell CPT: 23µM*

Results for CCc1ccc(S(=O)(=O)N(C(=O)Oc2ccccc2)c2ccc3oc(C)c(C(=O)OC)c3c2)cc1 ?
TDP1 block: 3%[12.3 µM]; DT40 TDP1 no CPT: 2.9µM*; TDP1 cell CPT: 3.7µM*

Results for COc1ccc(C)c2sc(N(CCCN(C)C)C(=O)c3ccc(S(=O)(=O)N4CCc5ccccc5C4)cc3)nc12 ?
Six1-Eya2 inh: -12; IL1B secr inh: -96*; DT40 TDP1 no CPT: 2.3µM*; CtBP-E1A inh: -12; TDP1 cell CPT: 2.9µM*

How did COc1ccc(C(=O)Oc2cccc(Nc3ncnc4ccccc34)c2)cc1OC do in these assays?
TDP1 block: 5%; Six1-Eya2 inh: -9; IL1B secr inh: 0; DT40 TDP1 no CPT: 18µM*; CtBP-E1A inh: 14; TDP1 cell CPT: inconclusive

Results for COc1ccc(N2c3ccccc3CN(Cc3ccccc3)[C@@H](C)[C@H]2Cc2cccnc2)cc1 ?
Six1-Eya2 inh: inconclusive; IL1B secr inh: 23; DT40 TDP1 no CPT: 21µM*; CtBP-E1A inh: inconclusive; TDP1 cell CPT: inconclusive

What do the screens show for `Cc1ccnc(OC(C(=O)O)C(OCc2ccccc2)(c2ccccc2)c2ccc(C(F)(F)F)cc2)n1` (configuration not stated)?
TDP1 block: 4%; Six1-Eya2 inh: -1; IL1B secr inh: 9; DT40 TDP1 no CPT: inconclusive; TDP1 cell CPT: 21µM*
